# According to the supplement of paper PMC10849652:
# Of roughly 7,900 targets only a part is listed; those with a hit were picked by preference. About 0.6% of all pairs of compound and target were hits. Values without a mark were called inactive.
# Key:
# Assay in all cases: log2 fold change, soluble protein after heating vs DMSO (PISA); higher = thermal stabilisation; K562 cells, 10 uM, 30 min; active = over 0.2 and 3.5 SD of the protein, either way, in both replicates (recomputed)
# [1] = compound: COC1=CC=C(C=C1)CN2C=CC3=C2C=C(C=C3)C(=O)NO
# Outline: (§1)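 Soluble protein was quantified by TMTpro 16plex LC-MS/MS after channel sums were equalised. It was obtained as the supernatant after 21,000xg for 90 min from pooled aliquots of K562 cells (2×10^6 cells/mL, 10 μM compound, 30 min) heated for 3 min across 48°C-58°C and extracted in PBS with 0.5% NP-40 at 4°C. Thermal stability values are relative to control samples and come from duplicates. They are given as log2 fold changes.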
# filanesib = compound: CON(C)C(=O)N1N=C(c2cc(F)ccc2F)S[C@@]1(CCCN)c1ccccc1 [filanesib]
# Outline: as §1
# zotarolimus = compound: CO[C@H]1C[C@@H]2CC[C@@H](C)[C@@](O)(O2)C(=O)C(=O)N2CCCC[C@H]2C(=O)O[C@H]([C@H](C)C[C@@H]2CC[C@H](n3cnnn3)[C@H](OC)C2)CC(=O)[C@H](C)/C=C(\C)[C@@H](O)[C@@H](OC)C(=O)[C@H](C)C[C@H](C)/C=C/C=C/C=C/1C [zotarolimus]
# Outline: as §1
# idasanutlin = compound: COc1cc(C(=O)O)ccc1NC(=O)[C@@H]1N[C@@H](CC(C)(C)C)[C@](C#N)(c2ccc(Cl)cc2F)[C@H]1c1cccc(Cl)c1F [idasanutlin]
# Outline: as §1
# alisertib = compound: COc1cc(Nc2ncc3c(n2)-c2ccc(Cl)cc2C(c2c(F)cccc2OC)=NC3)ccc1C(=O)O [alisertib]
# Outline: as §1
# [2] = compound: COc1cc2nc(-c3cc(F)ccc3O)nc(N[C@@H]3CNC[C@H]3C(C)(C)O)c2cc1OC
# Outline: as §1
# gefitinib = compound: COc1cc2ncnc(Nc3ccc(F)c(Cl)c3)c2cc1OCCCN1CCOCC1 [gefitinib]
# Outline: as §1
# [3] = compound: COc1cccc2cc(-c3nc([C@H]4CC[C@H](C(=O)O)CC4)n4ncnc(N)c34)[nH]c12
# Outline: as §1
# lapatinib = compound: CS(=O)(=O)CCNCc1ccc(-c2ccc3ncnc(Nc4ccc(OCc5cccc(F)c5)c(Cl)c4)c3c2)o1 [lapatinib]
# Outline: as §1
# pictilisib = compound: CS(=O)(=O)N1CCN(Cc2cc3nc(-c4cccc5[nH]ncc45)nc(N4CCOCC4)c3s2)CC1 [pictilisib]
# Outline: as §1
# [4] = compound: CS(=O)(=O)c1ccc(-c2cnc(N)c(C(=O)Nc3ccccc3)n2)cc1
# Outline: as §1
# crizotinib = compound: C[C@@H](Oc1cc(-c2cnn(C3CCNCC3)c2)cnc1N)c1c(Cl)ccc(F)c1Cl [crizotinib]
# Outline: as §1
# [5] = compound: C[C@@H]1COCCN1C2=NC(=NC(=C2)C3(CC3)S(=O)(=O)C)C4=C5C=CNC5=CC=C4
# Outline: as §1
# [6] = compound: C[C@H](C1=CC=C(C=C1)C(=O)NC2=C3C=CNC3=NC=C2)N
# Outline: as §1
# duvelisib = compound: C[C@H](Nc1ncnc2nc[nH]c12)c1cc2cccc(Cl)c2c(=O)n1-c1ccccc1 [duvelisib]
# Outline: as §1
# gandotinib = compound: Cc1cc(Nc2cc(CN3CCOCC3)c3nc(C)c(Cc4ccc(Cl)cc4F)n3n2)n[nH]1 [gandotinib]
# Outline: as §1
# tozasertib = compound: Cc1cc(Nc2cc(N3CCN(C)CC3)nc(Sc3ccc(NC(=O)C4CC4)cc3)n2)n[nH]1 [tozasertib]
# Outline: as §1
# [7] = compound: Cc1cc(SCc2sc(-c3ccc(C(F)(F)F)cc3)nc2C)ccc1OCC(=O)O
# Outline: as §1
# doramapimod = compound: Cc1ccc(-n2nc(C(C)(C)C)cc2NC(=O)Nc2ccc(OCCN3CCOCC3)c3ccccc23)cc1 [doramapimod]
# Outline: as §1
# ispinesib = compound: Cc1ccc(C(=O)N(CCCN)[C@@H](c2nc3cc(Cl)ccc3c(=O)n2Cc2ccccc2)C(C)C)cc1 [ispinesib]
# Outline: as §1
# Chain of UniProt P30626 (P30626 whole entry, looked up): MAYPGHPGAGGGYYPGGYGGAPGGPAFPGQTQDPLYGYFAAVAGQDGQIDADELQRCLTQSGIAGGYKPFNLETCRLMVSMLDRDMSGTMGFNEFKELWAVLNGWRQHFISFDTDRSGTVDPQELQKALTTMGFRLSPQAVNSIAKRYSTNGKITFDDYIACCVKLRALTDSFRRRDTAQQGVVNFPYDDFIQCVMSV
# Chain of UniProt Q96DI7 (Q96DI7 whole entry, looked up): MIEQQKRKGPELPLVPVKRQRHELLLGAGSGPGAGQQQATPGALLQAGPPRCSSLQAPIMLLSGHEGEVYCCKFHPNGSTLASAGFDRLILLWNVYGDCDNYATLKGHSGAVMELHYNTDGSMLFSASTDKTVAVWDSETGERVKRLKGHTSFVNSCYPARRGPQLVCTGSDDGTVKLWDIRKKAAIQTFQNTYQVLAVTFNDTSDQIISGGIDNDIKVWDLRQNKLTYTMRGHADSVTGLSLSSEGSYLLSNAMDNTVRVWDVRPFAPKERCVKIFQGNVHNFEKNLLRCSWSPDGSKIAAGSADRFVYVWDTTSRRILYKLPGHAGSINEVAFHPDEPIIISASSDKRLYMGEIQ
# Chain of UniProt Q8NBW4 (Q8NBW4 whole entry, looked up): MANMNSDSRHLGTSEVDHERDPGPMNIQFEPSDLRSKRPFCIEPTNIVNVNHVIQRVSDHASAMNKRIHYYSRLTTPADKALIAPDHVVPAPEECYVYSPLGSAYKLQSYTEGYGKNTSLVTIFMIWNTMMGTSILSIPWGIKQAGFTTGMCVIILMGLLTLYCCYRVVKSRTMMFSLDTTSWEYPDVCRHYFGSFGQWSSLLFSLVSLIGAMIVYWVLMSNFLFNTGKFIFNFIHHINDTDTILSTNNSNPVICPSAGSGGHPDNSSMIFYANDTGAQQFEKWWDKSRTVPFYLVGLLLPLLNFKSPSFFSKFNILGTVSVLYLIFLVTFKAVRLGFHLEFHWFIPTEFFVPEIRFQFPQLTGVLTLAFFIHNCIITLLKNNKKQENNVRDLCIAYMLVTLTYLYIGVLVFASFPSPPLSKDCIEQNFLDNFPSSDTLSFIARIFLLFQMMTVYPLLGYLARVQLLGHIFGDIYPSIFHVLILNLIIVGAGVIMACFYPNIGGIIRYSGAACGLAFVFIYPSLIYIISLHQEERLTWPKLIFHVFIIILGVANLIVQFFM
# Chain of UniProt Q05519 (Q05519 whole entry, looked up): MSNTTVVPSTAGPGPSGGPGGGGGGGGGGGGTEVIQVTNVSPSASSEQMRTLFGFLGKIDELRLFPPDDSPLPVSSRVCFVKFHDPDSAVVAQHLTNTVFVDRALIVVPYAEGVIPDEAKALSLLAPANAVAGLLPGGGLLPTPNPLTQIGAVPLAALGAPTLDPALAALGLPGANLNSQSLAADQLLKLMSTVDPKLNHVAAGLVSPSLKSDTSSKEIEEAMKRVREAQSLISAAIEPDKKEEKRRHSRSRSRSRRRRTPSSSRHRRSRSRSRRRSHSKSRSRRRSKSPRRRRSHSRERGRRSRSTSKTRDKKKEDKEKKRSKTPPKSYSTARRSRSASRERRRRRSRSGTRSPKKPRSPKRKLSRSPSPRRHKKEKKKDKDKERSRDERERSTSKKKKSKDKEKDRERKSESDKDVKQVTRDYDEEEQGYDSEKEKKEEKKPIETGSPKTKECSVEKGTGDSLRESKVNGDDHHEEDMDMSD
# Chain of UniProt Q8IY18 (Q8IY18 whole entry, looked up): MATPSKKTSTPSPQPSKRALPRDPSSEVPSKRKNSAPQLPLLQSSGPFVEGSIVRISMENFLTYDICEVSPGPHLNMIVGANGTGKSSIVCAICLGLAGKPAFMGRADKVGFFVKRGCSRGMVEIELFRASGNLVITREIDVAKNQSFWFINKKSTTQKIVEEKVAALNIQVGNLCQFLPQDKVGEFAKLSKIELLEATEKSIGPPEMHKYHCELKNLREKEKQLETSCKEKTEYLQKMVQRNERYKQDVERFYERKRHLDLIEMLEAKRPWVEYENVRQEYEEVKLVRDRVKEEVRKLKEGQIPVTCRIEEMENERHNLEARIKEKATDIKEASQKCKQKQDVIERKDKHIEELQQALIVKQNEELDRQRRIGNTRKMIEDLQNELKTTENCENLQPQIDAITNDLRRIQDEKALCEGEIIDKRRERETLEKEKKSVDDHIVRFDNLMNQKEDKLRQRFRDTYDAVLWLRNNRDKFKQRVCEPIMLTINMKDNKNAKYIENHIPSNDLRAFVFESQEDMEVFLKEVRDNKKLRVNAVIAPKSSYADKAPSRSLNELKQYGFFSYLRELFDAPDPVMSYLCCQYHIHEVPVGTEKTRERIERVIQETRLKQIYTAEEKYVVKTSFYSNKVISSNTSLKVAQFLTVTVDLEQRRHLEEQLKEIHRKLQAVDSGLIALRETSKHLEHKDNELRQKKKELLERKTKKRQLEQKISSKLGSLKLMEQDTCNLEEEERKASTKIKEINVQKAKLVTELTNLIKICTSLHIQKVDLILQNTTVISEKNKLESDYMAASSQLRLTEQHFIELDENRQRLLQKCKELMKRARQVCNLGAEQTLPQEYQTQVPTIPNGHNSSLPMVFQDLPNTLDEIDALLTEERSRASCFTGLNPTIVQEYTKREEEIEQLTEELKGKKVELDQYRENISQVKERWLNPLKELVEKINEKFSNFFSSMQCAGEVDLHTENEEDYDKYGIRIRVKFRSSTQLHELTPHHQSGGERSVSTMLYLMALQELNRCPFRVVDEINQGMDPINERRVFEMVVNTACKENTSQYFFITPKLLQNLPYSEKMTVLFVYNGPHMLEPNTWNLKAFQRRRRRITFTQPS
# Chain of UniProt Q9UNL2 (Q9UNL2 whole entry, looked up): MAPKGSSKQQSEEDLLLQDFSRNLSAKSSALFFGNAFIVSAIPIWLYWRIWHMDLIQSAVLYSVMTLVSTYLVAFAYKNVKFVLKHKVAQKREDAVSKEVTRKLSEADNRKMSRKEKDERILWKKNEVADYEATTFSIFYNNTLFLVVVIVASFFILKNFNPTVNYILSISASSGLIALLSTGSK
# Chain of UniProt Q9NZD8 (Q9NZD8 whole entry, looked up): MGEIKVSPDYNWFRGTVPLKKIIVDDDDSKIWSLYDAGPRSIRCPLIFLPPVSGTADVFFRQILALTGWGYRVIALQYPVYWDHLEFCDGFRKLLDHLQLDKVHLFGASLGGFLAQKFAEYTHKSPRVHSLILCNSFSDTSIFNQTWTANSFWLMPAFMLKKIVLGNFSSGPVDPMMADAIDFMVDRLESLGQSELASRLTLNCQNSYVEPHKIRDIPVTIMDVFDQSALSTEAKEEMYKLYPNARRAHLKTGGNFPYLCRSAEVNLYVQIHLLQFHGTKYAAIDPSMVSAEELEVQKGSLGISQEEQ
# Chain of UniProt P53597 (P53597 whole entry, looked up): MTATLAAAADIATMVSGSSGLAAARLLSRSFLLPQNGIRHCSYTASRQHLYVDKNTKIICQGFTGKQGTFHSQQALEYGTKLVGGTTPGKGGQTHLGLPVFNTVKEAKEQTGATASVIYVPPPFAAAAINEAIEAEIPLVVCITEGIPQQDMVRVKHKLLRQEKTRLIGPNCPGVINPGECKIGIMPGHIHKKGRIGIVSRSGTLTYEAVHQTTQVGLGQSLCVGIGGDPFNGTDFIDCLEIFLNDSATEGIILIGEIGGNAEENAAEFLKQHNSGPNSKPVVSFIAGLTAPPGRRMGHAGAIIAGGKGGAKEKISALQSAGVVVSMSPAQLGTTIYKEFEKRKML
Target,log2 fold change [1],log2 fold change (filanesib),log2 fold change (zotarolimus),log2 fold change (idasanutlin),log2 fold change (alisertib),log2 fold change [2],log2 fold change (gefitinib),log2 fold change [3],log2 fold change (lapatinib),log2 fold change (pictilisib),log2 fold change [4],log2 fold change (crizotinib),log2 fold change [5],log2 fold change [6],log2 fold change (duvelisib),log2 fold change (gandotinib),log2 fold change (tozasertib),log2 fold change [7],log2 fold change (doramapimod),log2 fold change (ispinesib)
SRSF11 (UniProt Q05519),0.084,0.093,0.012,-0.021,-0.079,0.017,0.023,0.018,0,-0.164,-0.037,0.015,0.045,-0.277 (active),0.021,-0.068,0.004,0.067,-0.015,0.08
SSR3 isoform 2 (UniProt Q9UNL2),-0.236,-0.107,0.087,0.066,-0.015,-0.013,0.003,0.08,0.006,-0.096,0.021,-0.043,0.05,-0.458 (active),0.012,0.281,0.003,-0.038,0.034,0.021
SNRNP40 (UniProt Q96DI7),-0.039,0.08,-0.015,0.007,-0.054,0.191,-0.052,0.025,0.02,0.295 (active),0.033,0.116,0.14,0.023,-0.015,0.22,0.019,-0.059,0.071,0.077
SRI (UniProt P30626),-0.015,0.053,0.133,-0.031,-0.035,-0.109,0.01,0.023,0.008,-0.04,-0.061,0.082,0.159,-0.139,0.212,-0.03,0.106,0.066,-0.032,0.353 (active)
SLC38A9 (UniProt Q8NBW4),0.033,0.064,-0.012,-0.004,0,0.053,-0.012,0.121,-0.065,-0.027,0.165,-0.201,0.052,0.003,0.081,-0.018,0.001,-0.058,0.067,-0.474 (active)
SPG21 (UniProt Q9NZD8),-0.026,0,0.063,0.03,-0.084,0.174,0.226,0.011,0.072,0.064,0.077,-0.24,0.053,0.013,0.003,0,0.026,0.052,0.091,-0.093
SMC5 (UniProt Q8IY18),-0.055,0.009,-0.032,-0.081,0.047,0.009,0.034,0.028,0.018,0.024,0.03,0.161,0.081,0.036,0.046,0.028,0.017,0.017,0.015,0.092
SUCLG1 (UniProt P53597),-0.046,-0.107,0.004,-0.107,0.037,0.051,-0.01,0.041,-0.043,0.003,0.016,-0.028,0.079,-0.072,0.067,-0.048,-0.033,-0.004,-0.019,-0.012
